In the library only some 2.8% were active in any assay of this set; here they are far more common.
Pol eta inh-1 – blocks human DNA polymerase eta activity. 390,000 compounds, 1.2% hits. AID 588591. recombinant Pol eta, fluorescent DNA replication assay. Potency, µM (titrated, usually from 114 µM), without a hit: at the top dose activity change, negative = inhibition, most hits filed as inhibitors; also: potency is read from the fitted curve at half-maximal effect; % is scaled to controls: 0 for no effect and ±100 for the full control effect
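Fluorescent replication assay: 50 nM final substrate added after a 15 min room-temperature compound preincubation with 10 nM enzyme. Signal taken at 0 min and again at 10 min.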
POLI inh – inhibitors of human DNA polymerase iota; Q9UNA4; Pol iota fluorescent replication assay, 10 min; Potency, µM (titrated, usually from 115 µM), inactives show top-dose activity, negative = inhibition, hits mostly inhibitors; 390,000 compounds, 1% hits; also: potency is read from the fitted curve at half-maximal effect
Target sequence (Q9UNA4 whole entry, looked up): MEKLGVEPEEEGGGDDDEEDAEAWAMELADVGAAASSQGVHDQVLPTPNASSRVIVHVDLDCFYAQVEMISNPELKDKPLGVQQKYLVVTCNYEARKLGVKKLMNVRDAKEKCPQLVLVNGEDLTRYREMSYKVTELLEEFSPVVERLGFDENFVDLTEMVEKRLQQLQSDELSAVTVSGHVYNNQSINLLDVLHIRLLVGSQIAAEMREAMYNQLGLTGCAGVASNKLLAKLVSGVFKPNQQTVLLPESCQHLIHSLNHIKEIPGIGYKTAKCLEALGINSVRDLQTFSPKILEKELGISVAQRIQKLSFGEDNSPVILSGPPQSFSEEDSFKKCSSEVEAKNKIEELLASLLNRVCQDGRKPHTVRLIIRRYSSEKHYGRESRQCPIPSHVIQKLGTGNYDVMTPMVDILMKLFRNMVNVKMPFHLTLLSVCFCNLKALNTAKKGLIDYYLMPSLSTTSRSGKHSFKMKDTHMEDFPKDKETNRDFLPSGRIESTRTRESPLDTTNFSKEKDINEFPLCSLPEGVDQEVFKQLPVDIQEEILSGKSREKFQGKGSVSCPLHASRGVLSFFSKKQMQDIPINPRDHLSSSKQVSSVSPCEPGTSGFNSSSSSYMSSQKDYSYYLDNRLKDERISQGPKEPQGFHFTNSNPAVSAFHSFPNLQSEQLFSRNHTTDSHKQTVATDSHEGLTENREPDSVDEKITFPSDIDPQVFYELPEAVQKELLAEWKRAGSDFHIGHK
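Fluorescent replication assay read twice, at 0 min and 10 min after adding 50 nM (final) substrate. Enzyme (10 nM) and compounds were first incubated 15 min at room temperature; enzyme-free buffer wells were negative controls.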
POLB inh – DNA polymerase beta (human) inhibition | P06746 | Pol beta primer extension/strand displacement, fluorescence kinetic | Potency, µM (top dose mostly 114 µM), for inactives: at the highest dose activity change, negative = inhibition, usual class: inhibitors | 340,000 compounds, 1.3% hits | AID 485314; also: potency is read from the fitted curve at half-maximal effect; % is scaled to controls: 0 for no effect and ±100 for the full control effect
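Preincubation: enzyme (10 nM) with compound, 15 min, RT. Reaction: substrate added to 50 nM final. Reads: 0 and 10 min. Analysis: normalized, Hill fit.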
Pol kappa inh-1 – blocks human DNA polymerase kappa activity; Q9UBT6; purified Pol kappa, fluorescent DNA synthesis assay, 10 min; Potency, µM (doses to about 107 µM), for inactives: at the top dose activity, negative = inhibition, hits mostly inhibitors; 400,000 compounds, 0.53% hits; also: potency is read from the fitted curve at half-maximal effect; % is scaled to controls: 0 for no effect and ±100 for the full control effect
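First, compounds were pin-transferred onto 10 nM Pol kappa. After 15 min at room temperature, substrate was added to 50 nM final. Fluorescence was then measured kinetically at 0 and 10 min.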
PI5P4K alpha inh – blocks human PI5P4K alpha kinase activity; P48426; PI5P4Kalpha enzyme, ADP-Glo luminescence, 60 min; hits give low values; max response, %; 330,000 compounds, 1.2% hits; active = max response of -50% or lower; inconclusive = between -30% and -50%; inactive = -30% or higher; also: value at the top dose of about 77 µM; % is scaled to controls: 0 for no effect and ±100 for the full control effect
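ADP-Glo luminescence end-point read after a 60 min room-temperature kinase reaction of PI5P4Kalpha plus substrate, initiated with ATP at 5 microM final. Buffer: 0.038 M HEPES pH 7.4, EGTA, 0.1% CHAPS, 5% DMSO.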
WRN inhibitor – blocks human WRN helicase; 360,000 compounds, 0.46% hits; AID 651768; Potency, µM (highest dose often 114 µM), without a hit: top-dose activity change, negative = inhibition, usual class: inhibitors; WRN helicase unwinding, fluorescent forked duplex, kinetic; Q14191; also: potency is read from the fitted curve at half-maximal effect; % is scaled to controls: 0 for no effect and ±100 for the full control effect; nearly all actives have a fitted effect of over 55% in size
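Primary qHTS, 1536-well format. 20 nM WRN + compound, 15 min RT; start with 100 nM forked fluorophore/quencher duplex, 2 mM ATP (final); kinetic read ex 525/em 598 nm.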
GALK confirm – confirmation of human galactokinase (GALK) inhibitors | purified GALK, Kinase-Glo ATP depletion luminescence | 150 compounds, 70% hits | Potency, µM (series often up to 115 µM), for inactives: at the top dose activity, negative = inhibition, actives largely listed as inhibitors | shares compounds with Pol eta inh-1
Redox cycling – counter-screen for GALK inhibitors: redox cycling H2O2 generation. shares compounds with Pol eta inh-1. Phenol red-HRP H2O2 redox cycling, absorbance 600 nm. 150 compounds, 40% hits. Potency, µM (series often up to 115 µM), for inactives: top-dose activity change, negative = H2O2 signal, most hits filed as inhibitors
HEK293 tox – reduces HEK-293 cell viability in GALK counter-screen; shares compounds with Pol eta inh-1; HEK-293 viability, ATP luminescence (CellTiter-Glo), 24/48 h; Potency, µM (doses to about 46.1 µM), inactives show top-dose activity change, negative = cytotoxicity, actives largely listed as inhibitors; 170 compounds, 10% hits; AID 2547; also: potency is read from the fitted curve at half-maximal effect; % is scaled to controls: 0 for no effect and ±100 for the full control effect
Pol kappa inh-2 – confirmation of human DNA polymerase kappa inhibitors; shares compounds with Pol eta inh-1; purified Pol-kappa, fluorescent strand-displacement substrate; Potency, µM, most hits filed as inhibitors; 920 compounds, 76% hits; AID 720501; also: potency is read from the fitted curve at half-maximal effect
Pol eta inh-2 – confirmation of human DNA polymerase eta inhibitors. shares compounds with Pol eta inh-1. 2,600 compounds, 64% hits. Potency, µM, usual class: inhibitors. Pol eta primer extension, TAMRA/BHQ fluorescence, 10 min. AID 720502; also: potency is read from the fitted curve at half-maximal effect
The depositor's hits bear a star; u = inconclusive; x = no result given; [ ] = dose if it differs, or a comment. Unless noted, calls follow the shape of the dose curve; as a rule, active = well fitted curve in the direction sought with a large enough effect; inconclusive = small, poorly fitted or top-dose-only effect, or another doubt; inactive = no such curve, though single readings can be large; an effect the other way counts as inactive or inconclusive.

SMILES	Pol eta inh-1	POLI inh	POLB inh	Pol kappa inh-1	PI5P4K alpha inh	WRN inhibitor	Pol eta inh-2	others
O=C(CSc1nc(-c2ccccc2)nc2ccc(F)cc12)Nc1cccc(C(=O)O)c1	79µM*	u	u	-25%	-50*	-21%	x	Pol kappa inh-2=u
O=C(O)CCCN1C(=O)/C(=C\C(Cl)=C\c2ccccc2)SC1=S	10µM*	u	u	u	-19	u	24*	Pol kappa inh-2=38*
CC(=O)Nc1ccc(N2C(=O)c3cccc4c(O)ccc(c34)C2=O)cc1	32µM*	u	u	u	u	50µM*	u	Pol kappa inh-2=30*
Cc1c(C(=O)Nc2ccc(S(=O)(=O)Nc3ncccn3)cc2)oc2ccccc12	28µM*	u	x	u	-28	-9%	43*
O=C(CSc1nc(-c2ccccc2)nc2cc(=O)[nH]n12)Nc1ccccc1	-2%	u	u	-9%[60.1 µM]	x	x	x
CCOc1ccc(Nc2nc(Cc3nnc(SCC(=O)O)o3)cs2)cc1	50µM*	u	79µM*	u	x	-28%[57.1 µM]	u
CC(C)(C)n1ncc2c(=O)n(Cc3ccc(C(F)(F)F)cc3)cnc21	x	8%	x	14%	x	x	x
CCc1ccc(CNC(=O)c2cnc3sc(N4CCCCCC4)nn3c2=O)cc1	-7%	22%	-2%	0%	x	x	x
Cc1ccc(O)c(NC(=O)c2noc3c2CCCC3)c1	-12%	6%	0%	-4%	x	x	x
N#Cc1ccccc1OCC(=O)NC(=O)NCc1ccco1	40µM*	u	-29%	-39%	u	-11%[11.6 µM]	u
Cc1ccc(C2C(C#N)=C(N)Oc3cc4c(cc32)OCO4)cc1 (stereo not given)	u	-7%	5%	-2%	0	-4%	x
Cc1ccc(S(=O)(=O)c2nc(S(C)(=O)=O)sc2NCc2ccccc2)cc1	-1%	-16%	0%	-4%	x	x	x
COc1ccc(/C=N/NC(=O)c2[nH]c3ccc(Cl)cc3c2-c2ccccc2)c(C(=O)O)c1OC	79µM*	27%	-20%	-6%	-5	u	38*
COc1ccccc1CNC(=O)CN1C(=O)CSc2ccc(S(=O)(=O)N(C)C)cc21	-4%	-1%	-2%	0%	x	x	x
COc1cc(/C=C2\C(=O)ON=C2c2ccccc2)cc(Br)c1O	45µM*	u	2%	2%	-85*	u	x	GALK confirm=38µM*;Redox cycling=-2%;HEK293 tox=-17%
COc1ccc(C2Nc3ccc(NC(=O)CO)cc3C(=O)N2Cc2cccc(Cl)c2)cc1COc1ccc(NC(C)=O)cc1 (stereo not given)	x	13%	x	-25%	x	x	x
CCOC(=O)c1c2c(n(C)c1C)C(=O)C(=O)c1ccc(Br)cc1-2	u	7%	x	5%	10	6%	x
COc1ccc(/C=C2\SC(=S)N(CCCC(=O)Nc3ccc(C(=O)O)cc3)C2=O)cc1OC	u	56µM*	u	-27%	4	u	x	Pol kappa inh-2=42*
CCc1oc(C(=O)O)cc1COC	28µM*	u	22µM*	-29%	7	-22%[57.1 µM]	30*
Cn1c(=O)c(C(=O)COC(=O)c2cc(C3CC3)nc3ccccc23)c(N)n(Cc2ccccc2)c1=O	-4%	5%	32%	-7%	2	-2%	x
COc1ccc(-c2cc(=O)c3c(O)cc(OC4OC(COC5OC(C)C(O)C(O)C5O)C(O)C(O)C4O)cc3o2)cc1O (stereo not given)	22µM*	u	x	u	-1	-8%[11.6 µM]	30*	Pol kappa inh-2=12*
Cc1cc(/C=C2\C=Cc3ccccc32)cc(C)c1N	x	39%	x	-10%	x	x	x
Cc1ccc(OCc2nn3c(-c4ccco4)nnc3s2)cc1	7%	7%	2%	7%	-8	-7%	x
CCc1cc(C(=O)Nc2ccc(S(=O)(=O)NC3=NCCCCC3)cc2)sc1C	56µM*	22µM*	x	50µM*	u	u	u
Cc1cc(OCCCSc2nc(-c3ccc(C(C)(C)C)cc3)nc3cc(=O)[nH]n23)ccc1Cl	79µM*	u	40µM*	u	x	x	u
SMILES	Pol eta inh-1	POLI inh	POLB inh	Pol kappa inh-1	PI5P4K alpha inh	WRN inhibitor	Pol eta inh-2	others
CC1CCC(NC(=O)c2ccc(CS(=O)(=O)c3cccc(C(F)(F)F)c3)o2)CC1 (stereo not given)	-16%	8%	0%	2%	x	x	x
O=C(O)c1cccc(NC(=O)c2ccc3c(c2)C(=O)N(Cc2ccco2)C3=O)c1	18µM*	50µM*	u	u	-26	-19%[11.6 µM]	43*	Pol kappa inh-2=67*
Cc1sc2ncn(CC(=O)N3CCN(c4cccc(Cl)c4)CC3)c(=O)c2c1S(=O)(=O)N1CCC(C)CC1	-17%	17%	-12%	5%	x	x	x
N[C@@H](CCC(=O)N[C@@H](CSN=O)C(=O)NCC(=O)O)C(=O)O	-16%	7%	x	17%	-27	-7%	x
Cc1ccc(C)n1-c1cccc(C(=O)Nc2ccccc2)c1	-9%	14%	2%	11%	-9	-3%	x
CC(=O)NS(=O)(=O)c1ccc(NC(=O)/C=C/c2ccc(C)o2)cc1	22µM*	u	-16%	u	u	-18%[11.6 µM]	43*
O=C(/C=C/c1ccc([N+](=O)[O-])cc1)Nc1cccc(C(=O)Nc2ccccc2C(=O)O)c1	28µM*	u	u	-15%	-66*	32µM*	24*
CC1(C)CC[C@]2(C(=O)O[C@@H]3O[C@H](CO)[C@@H](O)[C@H](O)[C@H]3O)CC[C@]3(C)C(=CCC4[C@@]5(C)CC[C@H](O[C@@H]6O[C@H](C(=O)O)[C@@H](O[C@H]7OC[C@@H](O)[C@@H](O)[C@@H]7O)[C@H](O)[C@H]6O)C(C)(C)C5CC[C@]43C)[C@@H]2C1 (stereo not given in full)	-5%	-6%	x	-7%	-24	-2%	x
CCC(=O)N1CCc2cc(Br)cc(S(=O)(=O)CCC(=O)NCCc3cccc(C)c3)c21	-5%	1%	-1%	-12%[60.1 µM]	x	x	x

Source: PubChem
